In PubChem BioAssay AID463212 (Sanford-Burnham Center for Chemical Genomics, 2010):
The campaign covered roughly 330,000 compounds. About 4,400 (1.3%) were called active. This excerpt belongs to a sample that is enriched for actives. Values without a mark were called inactive.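 Rule for the calls: active = growth inhibition of the mutant yeast at or above 50%; inactive = the rest.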

Test: growth inhibition of tim23-1 ts yeast – luminescence, uHTS, primary screen (AID 463212);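 note: temperature-sensitive mutant grown at 25 °C; plate controls were DMSO-treated mutant yeast for no effect and medium wells lacking yeast for full effect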
Details: S. cerevisiae tim23-1 growth, BacTiter-Glo luminescence, 24 h; at 20 µM; hits give high values

| Compound | inhibition |
| --- | --- |
| COc1ccc(C(c2nnnn2C2CCCCC2)N2CCN(c3ccccc3F)CC2)cc1 (centres undefined) | 14.3% |
| Cn1nc(C(F)(F)F)c2cc(NC(=O)OCC(C)(C)C)sc21 | 50.2% (active) |
| O=C(/C=C/c1ccc(N2CCOCC2)cc1)c1ccccc1 | 35.2% |
| O=C(NC1CC2CCCC(C1)N2C(=O)N1CCCCC1)C1CCCCC1 (centres undefined) | 19.4% |
| Cc1ccc(NS(=O)(=O)c2cn(C)c(=O)n(C)c2=O)c(C)c1 | 11% |
| O=C(Nc1ccc(NC(=O)c2ccc3c(c2)OCO3)cc1)c1cccc(Cl)c1 | 1.12% |
| COc1cc2c(C(=O)N(C)c3cc(Cl)ccc3OC)cn(C)c(=O)c2cc1OC | 10% |
| CCCCNC(=O)CCn1nc(-c2ccc(Cl)cc2)ccc1=O | 18% |
| CCCCC1(C(=O)OCC)NC(c2ccc(O)cc2)C2C(=O)N(c3ccccc3)C(=O)C21 (centres undefined) | 1.2% |
| CCOC(=O)c1cc2c(=O)n3ccccc3nc2n(CC(C)C)c1=NC(=O)c1c(-c2c(F)cccc2Cl)noc1C | 28.6% |
| Cc1cccc(NC(=O)c2ccc([N+](=O)[O-])o2)c1 | 7.53% |
| O=C(Nc1ccccc1)c1ccc2c(c1)OCCCO2 | 51% (active) |
| COc1ccc2sc(-c3ccccc3OC)c(-c3ccc(OCCN4CCCC4)cc3)c2c1 | -0.331% |
| COCC(C)OC(=O)c1c(N)n(CCCN2CCOCC2)c2nc3ccccc3nc12 (centres undefined) | 5.92% |
| CCc1ccc2oc(-c3ccc(N)cc3)nc2c1 | 65.6% (active) |
| C=C1CCC(N(O)c2cc(C)on2)C(=C)CCC2C1CC2(C)C (centres undefined) | 55.5% (active) |
| Cc1cc(C(=O)N/N=C\C(Br)=C\c2ccccc2)c(C)o1 | 55.9% (active) |
| Cn1c(Nc2ccccc2)cc(=O)n(C)c1=O | 6.86% |
| COCCCNc1nc2ccccc2nc1NS(=O)(=O)c1ccc(F)cc1 | 21.6% |
| O=C(Nc1ccc(N2CCN(C(=O)c3cccs3)CC2)cc1)c1cccnc1Cl | 12.9% |
| Cc1c(Br)ccc(NC(=O)COc2ccccc2C(N)=O)c1C | 3.99% |
| CC(C)c1ccc(S(=O)(=O)N2CCN(C(C)C(=O)NC3CCCC3)CC2)cc1 (centres undefined) | 13.4% |
| CCCn1nc(C(=O)NNC(=O)CCOc2ccccc2OCC)c2ccccc2c1=O | -4.04% |
| O=C(c1cc(-c2cccc(O)c2)on1)N1CCc2ccccc2C1 | 50.3% (active) |
| O=c1c2cc(Br)ccc2nc(-c2cccc(Cl)c2)n1O | 65.8% (active) |

| Compound | inhibition |
| --- | --- |
| COc1ccc(CN2CCCCC2C)cc1OC (centres undefined) | 10.1% |
| O=C(Nc1nnc(SCc2c(Cl)cccc2Cl)s1)C1CCCO1 (centres undefined) | 52.3% (active) |
| COC(=O)c1cc2occc2n1Cc1nc(-c2ccccc2C)oc1C | 4.08% |
| CCN(CC)C(=O)N1CCN(C(=O)c2ccc(C)cn2)CC1 | 8.95% |
| O=c1c(-c2ccc3c(c2)OCCO3)c(C(F)(F)F)oc2cc(O)cc(O)c12 | 58.2% (active) |
| CCN(C(=O)CSc1nnnn1-c1ccccc1OC)C1CCS(=O)(=O)C1 (centres undefined) | -2.5% |
| O=C(Oc1ccc([N+](=O)[O-])cc1)c1ccc2ccccc2n1 | 69.8% (active) |
| COc1ccc(/C=N/N(C)C2=NS(=O)(=O)c3ccccc32)cc1OC | 1.27% |
| CC1CCN(Cc2nc3c(c(=O)n(C)c(=O)n3C)n2CCc2ccccc2)CC1 | 5.06% |
| COC(=O)CNS(=O)(=O)c1ccc(Cc2ccc(S(=O)(=O)NCC(=O)OC)cc2)cc1 | 31.2% |
| O=C1NC(Nc2nc3ccccc3s2)(C(F)(F)F)C(=O)N1C1CCCCC1 (centres undefined) | 58.9% (active) |
| Cc1ccc2nc(-c3ccc(NC(=O)c4cccnc4)cc3)oc2c1 | 52% (active) |
| O=C(Nc1nnc(SCc2c(Cl)cccc2Cl)s1)c1cccc([N+](=O)[O-])c1 | -8.16% |
| O=S(=O)(Nc1cccc(-n2cnnn2)c1)c1cnc(Cl)c(Cl)c1 | -3.26% |
| Cc1ccc(-n2ncc(C(=O)NC3CC3)c2C2CCN(C(=O)OC(C)(C)C)CC2)c(C)c1 | 13.5% |
| COc1ccc(CNC(=O)c2cc(=O)c3c(C)cc(C)cc3o2)cc1 | 28.5% |
| CCOc1ccc(C(=O)CCC(=O)Nc2ccncc2)cc1 | 11.8% |
| CSc1ccccc1NC(=O)COC(=O)CCCOc1ccc(C)cc1 | -1.47% |
| COc1cc(NS(=O)(=O)c2ccc3ccccc3c2)c2ncccc2c1 | 26.4% |
| CCC(=O)Nc1ccc(C(=O)CSc2nnc(CNc3ccc(Cl)cc3)o2)cc1OC | -7.17% |
| CCc1cccc(C)c1N1C(=O)CN(Cc2ccccc2)C1=S | 46.7% |
| CC(=O)Nc1ccc(NC(=O)COC(=O)C2CCC(C(C)(C)C)CC2)cc1 (centres undefined) | 32.6% |
| COCCNC(=O)COc1ccc(N(C)S(=O)(=O)c2ccc3ccccc3c2)cc1 | 19.5% |
| Cc1cccc(C)c1NC(=O)CN(C)C(=O)CCC(=O)c1ccccc1 | 15% |
